Bioassay records (PubChem)
Rows were chosen to be rich in hits. Some 12% of all compounds tested hit in one or more screens of this group.
G9a inh: G9a (human) methyltransferase inhibition; Q96KQ7; G9a H3K9 monomethylation, AlphaScreen, 2 h; Potency, µM (top dose mostly 102 µM), for inactives: at the top dose activity, negative = inhibition, most hits filed as inhibitors; 350,000 tested, 8.8% active; AID 504332; further: on the % scale 0 is the no-effect control and ±100 the full control effect; nearly all actives have a fitted effect of over 75% in size
Target sequence (Q96KQ7 913-1193 limits assumed): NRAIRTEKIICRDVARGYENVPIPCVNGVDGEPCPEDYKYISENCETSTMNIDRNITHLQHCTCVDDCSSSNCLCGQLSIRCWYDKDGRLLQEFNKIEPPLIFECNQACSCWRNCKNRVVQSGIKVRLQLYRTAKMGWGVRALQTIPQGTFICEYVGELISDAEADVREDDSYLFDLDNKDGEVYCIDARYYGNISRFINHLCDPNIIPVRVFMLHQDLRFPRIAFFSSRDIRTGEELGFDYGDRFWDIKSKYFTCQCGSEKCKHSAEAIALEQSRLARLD
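AlphaScreen detection with an anti-monomethyl H3K9 antibody quantified product after a 2 h room-temperature reaction containing 500 nM biotinylated H3K9 peptide, 20 µM SAM and 20 nM enzyme, which had been preincubated 15 min with compound.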
TDP1 inh: TDP1 (human) enzyme inhibition. AID 485290. Q9NUW8. 350,000 tested, 0.28% active. recombinant TDP1, AlphaScreen DNA substrate cleavage. Potency, µM (series often up to 130 µM), without a hit: top-dose activity change, negative = inhibition, actives largely listed as inhibitors; further: on the % scale 0 is the no-effect control and ±100 the full control effect; nearly all actives have a fitted effect of over 40% in size
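Steps: enzyme plus compound, 15 min RT; add biotin/phosphotyrosine-FITC oligonucleotide (15 nM final), react 5 min; add donor/acceptor beads (10 ug/ml final), 10 min; read AlphaScreen. Tdp1 at 1 nM final.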
Sfp inh: inhibitors of Bacillus subtilis Sfp phosphopantetheinyl transferase. Biochemical Sfp PPTase activity, qHTS. Potency, µM, for inactives: largest response in the series, negative = inhibition, most hits filed as inhibitors. 310,000 tested, 3.5% active. AID 1490;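 further: the enzyme is Sfp with the accession as filed and its product quenches rhodamine fluorescence; 0% = enzyme reaction without inhibitor and -100% = no enzyme wells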
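Compounds were incubated with enzyme (final 15 nM) for 15 min at room temperature before substrate addition started the reaction. Fluorescence at 525 nm excitation, 598 nm emission was recorded immediately and after 30 minutes.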
BAZ2B block: blocks human BAZ2B. AlphaScreen BAZ2B-H3K14Ac peptide displacement. Potency, µM (titrated, usually from 114 µM), without a hit: at the top dose activity change, negative = inhibition, hits mostly inhibitors. 360,000 tested, 4.4% active. AID 504333; further: on the % scale 0 is the no-effect control and ±100 the full control effect; nearly all actives have a fitted effect of over 60% in size
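AlphaScreen displacement: compounds (up to 110uM) incubated 30 min at room temperature with a preformed 50 nM BAZ2B/50 nM biotinylated H3K14Ac peptide complex in PBS pH 7.4 with Tween-20. Donor and acceptor beads at 10 ug/mL final added, 20 min light-protected before reading.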
JMJD2A Tudor inh: inhibitors of human JMJD2A Tudor domain. O75164. Potency, µM (series often up to 114 µM), for the others: at the highest dose activity change, negative = inhibition, hits mostly inhibitors. AlphaScreen JMJD2A-Tudor / H3K4me3 peptide binding. 390,000 tested, 4.4% active; further: on the % scale 0 is the no-effect control and ±100 the full control effect; nearly all actives have a fitted effect of over 50% in size
HP1b chromo inh: inhibitors of HP1-beta chromodomain binding to methylated histone tails. AlphaScreen HP1-beta / biotin-H3K9me3 peptide binding. Potency, µM (series often up to 114 µM), for the others: at the top dose activity change, negative = inhibition, hits mostly inhibitors. 390,000 tested, 0.56% active; further: nearly all actives have a fitted effect of over 70% in size
Target sequence (P83916 whole entry, looked up): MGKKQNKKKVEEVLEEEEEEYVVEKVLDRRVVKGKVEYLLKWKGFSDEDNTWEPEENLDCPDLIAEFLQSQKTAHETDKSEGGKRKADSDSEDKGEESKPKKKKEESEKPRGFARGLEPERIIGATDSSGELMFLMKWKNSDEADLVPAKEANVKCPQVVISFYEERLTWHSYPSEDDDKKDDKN
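HP1-beta protein (50 nM final) preincubated 30 min at room temperature with biotinylated H3(1-18)K9me3 peptide (50 nM) in PBS pH 7.4, 0.01% Tween-20, then compound added for 30 min. AlphaScreen streptavidin donor/nickel chelate acceptor beads (10 ug/mL final), 30 min dark, luminescence read.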
Numbers without * were called inactive; ? = inconclusive; · = not tested or not shown; ! = repeats disagree; [ ] = dose if it differs, or a comment. The call rests on the fitted dose curve; in most records, active means well fitted curve in the direction sought with a large enough effect; inconclusive means small, poorly fitted or top-dose-only effect, or another doubt; inactive means no such curve, though single readings can be large; an effect the other way counts as inactive or inconclusive. Potency means the concentration at half of the fitted maximal effect.

SMILES | G9a inh | TDP1 inh | Sfp inh | BAZ2B block | JMJD2A Tudor inh | HP1b chromo inh
O=C(N/N=C/c1cc(Cl)cc(Cl)c1O)c1ccncc1 | -4% | 11% | 15% | 10µM* | 22µM* | 49%
Cc1coc2c(C)c3oc(=O)c(CC(=O)NCc4ccccc4)c(C)c3cc12 | 8%[59 µM] | 0% | · | -4% | -18% | 13%
COc1ccc(CCNc2oc(COc3ccc(Br)cc3)nc2C#N)cc1OC | 40µM* | 10% | 4% | ? | ? | 28%
COc1ccc(S(=O)(=O)Cc2ccc(C(=O)N3CCN(C(=O)c4ccco4)CC3)o2)cc1 | ? | 2% | 0% | -3% | -7% | 40%
COc1cc(OC)cc(C(=O)N2CCN(C(=O)c3cccnc3)CC2)c1 | 10% | · | 11% | ? | 5% | 45%
CCOc1ccc(NS(=O)(=O)c2ccc3[nH]cc(C(=O)N4CCCC4)c(=O)c3c2)cc1 | ? | -14% | · | · | -17% | 32%
Cc1ccc(C(CCN)c2ccco2)cc1 (centres undefined) | 8%[12.7 µM] | 7% | 9% | 1% | -19% | 15%
CC1CCC/C(=N\NS(=O)(=O)c2ccccc2)C1 (centres undefined) | 32µM* | 5% | 7% | 1% | -3%[11.4 µM] | 21%
COc1cc(OC)cc(C(=O)Nc2cccc(N3CCCC3)c2)c1 | 3.5µM* | 2% | -6% | -38% | 50µM* | -17%
COC(=O)c1[nH]nc(-c2ccccc2)c1-c1ccccc1 | · | · | · | · | -11% | 0%
O=C(O)[C@@H]1C[C@H](C(=O)O)N1 | 12µM*! | 12%[56.1 µM] | -25% | · | 4% | 17%
CC(C)(C)NC(=O)C(c1ccc(O)cc1)N(Cc1ccco1)C(=O)Cn1nnc(-c2cccs2)n1 (centres undefined) | 20µM* | 9% | -23% | -32% | ? | 2%
CCOc1cccc(/C=N/NC(=S)Nc2ccccc2[N+](=O)[O-])c1O | 3% | 7% | 26% | 11µM* | ? | 9%
Cc1ccc(S(=O)(=O)N/N=C/c2cccn2-c2ccc(Cl)cc2)cc1 | 110%[59 µM] | 12% | -9% | -2% | 56µM* | ?
CCCc1cc(=O)[nH]c2nnc(SCC(=O)Nc3nnc(CC)s3)n12 | -8%[12.7 µM] | · | · | 6% | 25µM* | 7%
CCOc1ccc(C(=O)NCC(=O)N2CCC(C)CC2)cc1OCC | 19% | 5% | 20% | -2% | -12% | 13%
CCN(CC)C(=O)Cn1c(=O)n(CCCCCC(=O)NCc2ccc(C)cc2)c(=O)c2sccc21 | 6%[59 µM] | 4% | · | 0% | 3% | 33%
O=C(COC(=O)CC1CCCC1)Nc1cccc(F)c1 | 11%[2.33 µM] | -3%[56.1 µM] | · | 5% | -2% | 51%
CC(C)c1nnc(NC(=O)C2CCN(C(=O)C(C)(C)C)CC2)s1 | · | · | · | · | 0% | -2%
CCCCNc1nc(Oc2ccc(=O)n(-c3ccccc3)n2)nc(N(CC)CC)n1 | -32%[59 µM] | 7% | · | -5% | -19% | 23%
O=C(NCc1ccco1)C12CN(Cc3ccccc3)CC1C(c1cccc([N+](=O)[O-])c1)=NO2 (centres undefined) | 45µM* | 10% | 1% | ? | ? | -7%
Cc1ccc(S(=O)(=O)Cc2ccc(C(=O)N3CCc4ccccc4C3)o2)cc1 | 50µM* | ? | -2% | 50µM* | 56µM* | ?
Cc1nn(C(C)c2n[nH]c(=S)n2-c2cccc(Cl)c2)c(C)c1[N+](=O)[O-] (centres undefined) | 3.5µM* | 1% | -5% | 7% | ? | 1%
Cc1ccc(-c2nnn3c2nc(N2CCC(C)CC2)c2ccccc23)cc1 | 56%[59 µM] | -6% | · | 33% | 51% | 131%
CC(C)CCNC(=O)c1ccc2c(c1)nc1n2CCCCC1 | -14%[59 µM] | 5% | · | 2% | -18% | 33%[57 µM]
SMILES | G9a inh | TDP1 inh | Sfp inh | BAZ2B block | JMJD2A Tudor inh | HP1b chromo inh
CC(=O)NS(=O)(=O)c1ccc(NC(=O)c2cc3c(=O)n4ccccc4nc3s2)cc1 | · | 1% | 38% | -32% | -21% | 47%
O=C(O)[C@H]1Cc2ccccc2CN1S(=O)(=O)c1ccc(F)cc1 | -7% | -1% | 27% | -2% | -6% | 31%
O=C(Nc1ccc(Br)cc1)c1cccc(-n2cnnn2)c1 | -7% | 1% | 7% | -18% | -9% | -14%
COc1ccc(-c2ccc3c(c2)S(=O)(=O)c2cccc(C(=O)NCCOc4ccccc4Cl)c2C3=O)cc1OC | · | 28µM* | · | · | ? | -2%
Cc1ccc(C(=O)OCc2nnc(-c3ccccc3)o2)o1 | -42%[0.0925 µM] | -3% | -9% | -3% | 89µM* | -15%
O=C(Cc1ccccc1)Nc1nc(-c2cccc([N+](=O)[O-])c2)cs1 | 12%[59 µM] | 4% | 20% | 10% | 0% | 43%
CSc1ccc2c(c1)C(N1CCN(C)CC1)Cc1ccccc1S2 (centres undefined) | 18µM*! | 17%[56.1 µM] | -20% | ? | 63µM* | -33%
O=C(Cn1c(=O)c2ccccc2n2nncc12)Nc1cccc(F)c1 | -4%[59 µM] | -4% | · | -5% | -10% | 34%
COc1cccc(-c2nc(CS(=O)(=O)CC(=O)N3CCN(c4ccccc4)CC3)c(C)o2)c1 | -6%[59 µM] | 10% | · | ? | ? | 8%
CCOC(=O)Cn1nc(-c2ccccc2)c2cnc3ccc(C)cc3c21 | 56µM* | -7% | -4% | -29% | -30% | 32%
Cc1ccc(C)c(Cn2c(=O)n(CCCCC(=O)NCc3ccccc3Cl)c(=O)c3ccccc32)c1 | 43%[59 µM] | -1% | · | 18% | -8% | 71%
CCOC(=O)CNC(=O)CSc1nnc(SCC(=O)NCC(=O)OCC)s1 | 18µM* | 1% | ? | -1% | 6% | 27%
C[C@H](NC(=O)c1ccco1)C(=O)Nc1cccc([N+](=O)[O-])c1 | -1% | 0% | 20% | -12% | 4% | 36%
CCOC(=O)C1CCCN(C2CC(=O)N(c3ccc(N4C(=O)CC(N5CCCC(C(=O)OCC)C5)C4=O)cc3)C2=O)C1 (centres undefined) | 32µM* | 0% | -28% | 50µM* | -3% | 42%
O=C(/C=C/c1cccnc1)/C=C/c1cccnc1 | 28µM* | 4% | 14µM* | -16% | -11% | 1%
CCOC(=O)C1CCCN(Cc2sccc2C)C1 (centres undefined) | 22µM* | -4% | -27% | 50µM* | 2.8µM* | ?
CCCCC/C=C\C/C=C\CCCCCCCC(=O)O[C@@H](CO)COC(=O)CCCCCCCCCCCCCCCCC | 11%[59 µM] | 7% | -8% | · | · | ·
COC(=O)CCC(=O)c1oc2ccc(Cl)cc2c1NC(=O)CCCN1C(=O)c2ccccc2C1=O | -16%[0.0925 µM] | 4% | 35µM* | 7% | -2% | 16%
COc1ccc(NC(=S)NNc2ccc([N+](=O)[O-])cc2S(=O)(=O)Nc2ccc(C)cc2C)cc1 | 10µM* | 13% | 40µM* | 25µM* | 32µM* | ?
Fc1ccc(N2CCN(C(=S)NCc3ccco3)CC2)cc1 | ? | 11% | 11% | ? | ? | -12%
